# Assay results from PubChem BioAssay AID1478 (National Center for Advancing Translational Sciences (NCATS), 2009).
# The campaign covered roughly 200,000 compounds. About 860 (0.43%) were called active. Only a selection was taken, and actives are over-represented in it overall. Unmarked numbers belong to inactive results. Calls come from the whole dose curve; as a rule, active = well fitted inhibition curve with a large enough effect; inconclusive = small, poorly fitted or top-dose-only effect; inactive = flat fitted curve, though single readings scatter.
# Molecular target: Cruzipain (Trypanosoma cruzi) (UniProt P25779)
# Assay: qHTS Assay for Promiscuous and Specific Inhibitors of Cruzain (with detergent); note: nearly all actives have a fitted effect of over 40% in size
# Conditions: purified cruzain, Z-FR-AMC fluorescence, 0.01% Triton
# Method: Cruzain (3.4.22.51) is a cysteine protease from the tropical parasite Trypanosoma cruzi. Dual qHTS experiment was performed against the NCGC compound collection in order to 1) identify novel inhibitors of the enzyme and 2) profile the compound collection for promiscuous inhibitors operating via colloidal aggregation (by performing detergent-free and detergent-containing comparison screens). Cruzain was assayed by the use of fluorogenic coumarin-based substrate Z-FR-AMC: proteolytic cleavage releases AMC, whose fluorescence is measured at 360 nm excitation and 450 nm emission. Purified cruzain was supplied by the labs of Prof. James McKerrow and Brian Shoichet, UC San Francisco.
# This assay had 0.01% Triton X-100 concentration. See also releated assay "qHTS Assay for Promiscuous and Specific Inhibitors of Cruzain (without detergent)" with 0.00005% Triton X-100.
# See following references for additional details:
# Assay Provider: Shoichet, Brian; University of California, San Fancisco
# Screening Center PI: Austin, C.P.
# Screening Center: NIH Chemical Genomics Center [NCGC]
# Buffer: 100 mM Sodium Acetate, pH 5.5, 5 mM DTT, Triton X-100 concentration: 0.01%.
# Buffer in columns 3 and 4 as negative control (no enzyme).
# Substrate solution: 2 uM final concentration of Z-FR-AMC (catalog number I-1160, Bachem) dispensed throughout the plate.
# Enzyme: 1.5 nM Cruzain final concentration in columns 1, 2, 5-48. Column 1 is neutral (100% activity). Column 2 contained titration of covalent inhibitor K11777, starting concentration 1 mM, then 1:2 dilution in duplicate).
# Three uL of enzyme or buffer were dispensed to 1536-well Greiner black solid bottom plates. Compounds and controls (23 nL) were transferred via Kalypsys PinTool. The plates were incubated for 15 min at room temperature, and then 1 uL of substrate solution was added to start the reaction. The plates were immediately transferred to and read 4 times every 30 seconds for 2 min on ViewLux High-throughput CCD imager (Perkin-Elmer) using 360 nm excitation and 450 nm emission fluorescence protocol. The fluorescence intensity difference between the third and the first time points (time lapse of 60 seconds) was used to compute reaction progress.
# Potency is the fitted concentration of half-maximal effect.
# Sequence of Cruzipain (Trypanosoma cruzi) (P25779 123-467 limits assumed): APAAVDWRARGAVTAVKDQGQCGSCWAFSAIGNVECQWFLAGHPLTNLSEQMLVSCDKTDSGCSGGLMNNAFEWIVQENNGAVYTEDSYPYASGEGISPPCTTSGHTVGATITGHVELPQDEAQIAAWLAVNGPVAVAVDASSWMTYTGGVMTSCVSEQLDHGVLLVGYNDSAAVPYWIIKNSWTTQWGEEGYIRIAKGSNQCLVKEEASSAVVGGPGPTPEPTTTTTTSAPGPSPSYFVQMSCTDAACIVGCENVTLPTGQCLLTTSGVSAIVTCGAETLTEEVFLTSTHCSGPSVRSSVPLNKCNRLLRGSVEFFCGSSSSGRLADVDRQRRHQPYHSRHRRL
Structure (SMILES),Potency,"max response, negative = inhibition [%]"
CC(=O)c1ccc2c(ccc3ccccc32)c1,,-9.87
CCn1cc2nc(SCc3cccc(F)c3)n(CCc3ccccc3)c(=O)c2n1,,-3.27
Fc1ccc2[nH]c3c(N4CCSCC4)ncnc3c2c1,,-6.83
COc1cc(OC)cc(C(=O)Nc2cc3nn(-c4ccccc4)nc3cc2Cl)c1,,6.82
O=C1CCCN1CCCNc1ncnc2c1[nH]c1ccccc12,15.8 µM (active),
Cc1ccccc1OCc1nc2c3cnn(-c4ccccc4F)c3ncn2n1,,-0.812
Cc1ccc(F)c(NC(=O)CCc2ccccc2)c1,,2.16
Cc1ccc(-c2c3c(=O)n(C)c(=O)n(C)c3cn2-n2cnnc2)cc1,10 µM (active),
CC(=O)c1ccc(NC(c2ccc(F)cc2)c2nnc(-c3ccccc3)o2)cc1 (configuration not stated),,-5.26
O=C(NCCCO)C(=O)Nc1c2c(nn1-c1ccc(F)cc1)CSC2,,-6.19
Cn1c(C(=O)NCCCN2CCN(c3cccc(Cl)c3)CC2)cc2c(=O)n(C)c3ccccc3c21,,-27.7
CCc1ccccc1NC(=O)Cc1ccc(NC(=O)N2CCCCc3ccccc32)cc1,,-5.61
Clc1ccccc1CSc1nnc(-c2ccco2)c(-c2ccco2)n1,25.1 µM (active),
CCN1CCCC1CNc1ncnc2c1[nH]c1ccc(F)cc12 (configuration not stated),25.1 µM (active),
CCOc1ccc(N(C)S(=O)(=O)c2cc(-c3cnc(C)o3)ccc2OC)cc1,,-8.69
Cc1cccc(C(=O)NCCc2nc3ccccc3n2Cc2ccccc2Cl)c1,8.91 µM (active),
OCc1cnc(SCc2ccc(F)cc2)n1Cc1ccc(F)cc1,,-1.84
Cc1ccccc1CSCCNC(=O)C1CCN(S(=O)(=O)Cc2ccccc2)CC1,,-4.58
Cc1ccc(S(=O)(=O)NC(=O)COc2ccccc2C)cc1,,-0.523

Structure (SMILES),Potency,"max response, negative = inhibition [%]"
O=C(Nc1nnc(SCc2ccccc2)s1)c1ccco1,,0.832
CC(=O)Nc1cc(C(=O)NCc2ccc(F)cc2Cl)ccc1Sc1ccc(Cl)cc1,,1.77
COc1ccc(-n2c(=O)c3c(c4cc(OC)ccc4n3C)n(Cc3cccc(C)c3)c2=O)cc1,,-1.25
Cc1ccc(-n2ncc3c(NCCCn4ccnc4)ncnc32)cc1Cl,,-0.0419
Cc1ccc(-c2c3c(=O)n(C)c(=O)n(C)c3cn2-c2ccccc2O)cc1,,0.548
Cc1ccc(C)c(NC(CC(=O)c2ccccc2)C(=O)OCC(=O)c2cccs2)c1 (configuration not stated),,-3.94
CSc1nn(Cc2cccc(C)c2)c(N)c1S(=O)(=O)c1ccccc1,,-5.62
COc1ccc2[nH]c3c(c2c1)CCN(C(=O)CCC1CCCC1)C3c1ccc(F)cc1 (configuration not stated),,7.03
O=C(COC(=O)[C@H](Cc1ccccc1)NC(=O)c1cccs1)Nc1cc(F)ccc1F,20 µM (active),
COC(=O)c1ccc(Cn2c(SCC(=O)N(C)c3ccccc3)nc3ccccc32)cc1,,-5.82
Clc1ccccc1CSc1nncn2c1cc1occc12,,-2.67
Cc1ccc(S(=O)(=O)c2c(Nc3cccc(Cl)c3)sc(C(=O)c3ccc4c(c3)OCO4)c2N)cc1,,-3.98
Cc1cc2c(cc3c(SCc4cccc(Cl)c4)nnc(C)n32)o1,,-4.57
N#Cc1nc(N)nc(N(c2ccccc2)c2ccccc2)n1,2.24 µM (active),
Cc1ccc(NC(=O)c2cc(S(=O)(=O)NCCC3=CCCCC3)ccc2F)cc1C,,1.53
CCN(CC)S(=O)(=O)c1nnc(NC(=O)COc2ccccc2Cl)s1,,-2.1
CC(=O)NC1=NN(C(C)=O)C(C)(c2ccc(Cl)s2)S1 (configuration not stated),28.2 µM (active),
Cc1ccc(CNS(=O)(=O)c2ccc(C(=O)N(C)C)s2)cc1,,-0.386
Cc1ccccc1-c1nc(SCC(=O)N(C)c2ccccc2)c2c(=O)n(C)c(=O)n(C)c2n1,,0.835

Structure (SMILES),Potency,"max response, negative = inhibition [%]"
CC(=O)c1c(O)c(C)c(O)c(Cc2c(O)c3c(c(C(=O)/C=C\c4ccccc4)c2O)OC(C)(C)C=C3)c1O,31.6 µM (active),
CCOC(=O)c1cc2c(=O)n3ccccc3nc2n(Cc2ccco2)c1=NC(=O)c1ccc(F)cc1,,-23.1
Cc1cc(C)cc(NS(=O)(=O)c2ccc(-c3cc(C)no3)s2)c1,,-11.1
Cc1ccccc1CSc1nc2c([nH]c3ccccc32)c(=O)n1C,,-1.56
CCOc1ccc(N2CC(C)Cn3c2nc2c3c(=O)n(Cc3c(F)cccc3Cl)c(=O)n2C)cc1 (configuration not stated),,-3.27
Cc1cc(C)nc(N(C#N)CC(=O)Nc2ccccc2)n1,,7.7
Cc1c(C(=O)N(C)C)sc2c1c(=O)n(-c1ccc(F)cc1)c(=O)n2CC(=O)N(C)c1ccccc1,,1.44
CCCCCn1c(=O)[nH]c2cc(C(=O)Nc3ccc(F)cc3)ccc2c1=O,,-0.504
COC(=O)C(C)N(C#N)c1nc(C)nc(C)n1 (configuration not stated),,4.3
Cc1ccc(C)c(Cn2c(CCCNC(=O)C3CCCCC3)nc3ccccc32)c1,,-3.31
COc1ccc(-c2noc(-c3ccc(N4CCN(c5ccccc5)CC4)c([N+](=O)[O-])c3)n2)cc1OC,,-4.6
CCOc1ccc(/C=N/NC(N)=S)cc1,,-18.1
COc1ccc(-c2c3c(=O)n(C)c(=O)n(C)c3cn2-c2cccc(OC)c2)cc1,,-3.29
c1cncc(-c2nc(N3CCNCC3)c3ccccc3n2)c1,,-1.38
CCOc1cc(-c2nnc(SCC(=O)NC3CCCCC3)nc2-c2ccc(OC)c(OCC)c2)ccc1OC,,0.915
Cc1cccc(CNC(=O)c2cnc3sc(N4CCCCC4)nn3c2=O)c1,,3.23
CCCCn1c(CCCNC(=O)CC)nc2ccccc21,,-2.07
CCOC(=O)c1c(C)[nH]c(CCC(=O)Nc2ccc(OC)c(OC)c2)c1C,,2.38
O=C(NCc1ccco1)c1cc(-c2cccnc2)nc2ccc(Cl)cc12,,-13.8
